Screens deposited in PubChem by several laboratories.
IEC-6 cytotox: IEC-6 cytotoxicity, counter-screen for KLF5 inhibitors; luminescence viability; inhibition, % at 5 µM; 0.78% of 290,000 active; AID 1825; in the data active = inhibition above about 22%;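 note: 0% = plate median of test compound wells and 100% = cytotoxic reference compound wells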
Ba/F3 V617F tox: loss of viability in JAK2V617F-driven Ba/F3 cells; Ba/F3 EpoR-JAK2V617F viability, ATP luminescence; 1.1% of 220,000 active; AID 1446; inhibition, % at 5.6 µM;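 active = inhibition above the campaign mean plus 3 SD over all tested compounds, cut at about 24% in these data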;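 note: cytokine-independent growth of Ba/F3 cells driven by EpoR plus mutant JAK2; 0% = DMSO-treated cells and 100% = JAK inhibitor I control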
aSyn UTR inh: 5' untranslated region of α-synuclein, MLPCN primary screen. inhibition, % (tested at 7.5 µM). AID 1813. alpha-synuclein 5'UTR reporter, inhibitor activity. 0.82% of 300,000 active; in the data active = inhibition above about 60%;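 note: H4 neuroglioblastoma cells stably carrying SNCA 5'UTR luciferase fusion; 0% = DMSO wells and 100% = positive control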
KLF5 inh: suppresses KLF5 promoter-driven expression; 0.23% of 290,000 active; DLD-1 KLF5 promoter-luciferase reporter, luminescence; AID 1700; inhibition, % at 5 µM;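 active = inhibition above a per-plate limit of that plate's mean compound inhibition plus 3 SD, cut at about 60% in these data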;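 note: 0% = DMSO wells and 100% = LY294002 at 200 µM; higher means less KLF5 promoter-driven luciferase light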
BaF3 tox: reduces parental Ba/F3 cell viability, JAK2V617F counter-screen | CellTiter-Glo ATP luminescence | inhibition, % at 5.6 µM | 1.1% of 220,000 active | AID 1486;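 active = inhibition above a per-campaign cutoff, the mean inhibition of all tested compounds plus 3 SD, cut at about 27% in these data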;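 note: 0% = DMSO wells and 100% = JAK Inhibitor I control wells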
APP transl inh: APP translation inhibition; inhibition, % at 2 µM; 0.82% of 190,000 active; SH-SY5Y APP 5'UTR-luciferase reporter, luminescence;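 active = inhibition above a set limit, derived from the sample mean plus 3 SD, cut at about 45% in these data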
BaF3 parental 2: counter-screen for JAK2V617F inhibitors: parental Ba/F3 viability inhibitors; CellTiter-Glo luminescence; cells kept alive by added IL-3; shares compounds with Ba/F3 V617F tox; 31% of 580 active; inhibition, % at 5.6 µM; AID 1520;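 active = cell growth inhibition above the hit limit set in the earlier mutant JAK2 cell screen, cut at about 27% in these data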;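 note: plate controls were DMSO-treated cells for no effect and JAK Inhibitor I control wells for full effect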
JAK2V617F confrm: Ba/F3 EpoR-JAK2V617F viability loss, confirmation. 66% of 580 active. CellTiter-Glo luminescence. inhibition, % at 5.6 µM. shares compounds with Ba/F3 V617F tox;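 active = mean inhibition above the hit cutoff derived in the earlier primary screen, cut at about 25% in these data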;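 note: 0% = DMSO-treated cells and 100% = JAK inhibitor I control wells; higher means lower luminescence from reduced cell ATP and viability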
The depositor's hits bear a star; . = no result shown. Shown are actives, neighbours in structure and some others; about 2.2% of the full set was active somewhere.

SMILES | IEC-6 cytotox | Ba/F3 V617F tox | aSyn UTR inh | KLF5 inh | BaF3 tox | APP transl inh | others
COc1ccc(/C=N/NC(=O)c2nc(-c3ccccc3)n(-c3ccccc3)n2)c(O)c1 | 2.6 | -4.2 | 87.1* | -15.0 | 2.3 | 49.3*
COc1ccc(NS(=O)(=O)c2cc3c4c(c2)CCN4C(=O)CC3)c(OC)c1 | . | . | -5.1 | . | . | .
CCc1ccc2c(c1)Sc1ccccc1CC2N1CCN(C)CC1 (stereo not given) | . | . | -16.4 | . | . | .
CCCn1c(SCC(=O)NC2CCCc3ccccc32)n[nH]c1=O (stereo not given) | 0.9 | 57.2* | -2.9 | -7.0 | 7.7 | -1.8 | BaF3 parental 2=-2.5;JAK2V617F confrm=-3.1
Cc1ccc(C)c(S(=O)(=O)Nc2ccc3scnc3c2)c1 | 17.4 | 35.2* | -61.1 | 16.4 | 19.8 | 5.1 | BaF3 parental 2=16.1;JAK2V617F confrm=32.6*
CNc1c(NS(=O)(=O)c2ccc3c(c2)CCCC3)c(=O)oc2ccccc12 | -1.3 | . | -0.1 | -9.5 | . | .
OCC1CCCC(n2cnc3c(=S)nc[nH]c32)O1 (stereo not given) | 11.3 | 24.5* | 8.9 | -4.8 | 21.7 | . | BaF3 parental 2=-0.3;JAK2V617F confrm=1.2
COc1cccc(NC(=O)Nc2ccc3c(c2)CCC3)c1 | 0.7 | . | -130.3 | -156.8 | . | .
CCCCOCCCNC(=O)N[C@H](C(=O)OC)C(C)C | 1.0 | -0.8 | 2.4 | -7.7 | 0.6 | 4.0
CCOC(=O)c1sc(NS(=O)(=O)c2ccccc2Cl)nc1C | 3.1 | 4.2 | 16.8 | -2.6 | 51.3* | -8.1
Cc1ccc(CN(C)C(=O)c2c(C)nn(-c3ccccc3)c2C)cc1 | -4.5 | . | -4.8 | 0.6 | . | .
CCC(C)(CCNC(=O)Cc1ccccc1)c1ccccc1OC (stereo not given) | -7.5 | . | 4.1 | -14.2 | . | .
O=C1/C(=C/c2ccc(O)c(O)c2)SC(=S)N1Nc1ccccc1 | -0.9 | 37.9* | -146.2 | -37.5 | -5.7 | -35.2 | BaF3 parental 2=-1.7;JAK2V617F confrm=66.8*
COc1ccc(Nc2nc(N3CCCC3)nc3ccccc23)c(OC)c1 | 9.5 | 46.9* | -80.8 | -27.1 | 17.8 | 35.6 | BaF3 parental 2=5.7;JAK2V617F confrm=10.9
C=CCNc1nc2c(c(=O)n(C)c(=O)n2C)n1CC | -2.9 | -3.8 | 13.1 | 4.7 | 5.2 | -4.6
CC(OC(=O)c1nc(Cl)ccc1Cl)C(=O)c1ccccc1 (stereo not given) | . | . | -11.7 | . | . | .
O=C(Nc1ccc(C(=O)OC2CCCCC2)cc1)c1ccncc1 | 21.4 | . | 21.9 | -32.4 | . | .
O=C1N=C(N2CCOCC2)S/C1=C\c1ccc(OS(=O)(=O)c2ccccc2)cc1 | 1.8 | 44.4* | -12.2 | -17.4 | 11.5 | -12.6 | BaF3 parental 2=-5.1;JAK2V617F confrm=-3.0
CN(C1CCCC1)C1CCN(C(=S)Nc2cc(F)cc(F)c2)CC1 | 5.7 | 30.6* | -9.9 | -15.9 | 20.0 | 6.9 | BaF3 parental 2=3.5;JAK2V617F confrm=31.9*
CCC(C)n1ncn(-c2ccc(N3CCN(c4ccc(O)cc4)CC3)cc2)c1=O (stereo not given) | 3.7 | 32.8* | 73.2* | 57.4 | 7.6 | 0.3 | BaF3 parental 2=58.6*;JAK2V617F confrm=48.3*
Cc1ccc(Cl)cc1N1CCN(CC(O)COCc2ccco2)CC1 (stereo not given) | 5.7 | 98.5* | -15.3 | -14.3 | 10.0 | -28.2 | BaF3 parental 2=-6.0;JAK2V617F confrm=0.1
Cc1ccc(CN2C(=O)CSC2c2ccccc2F)cc1 (stereo not given) | -1.5 | . | -1.4 | -31.6 | . | .
NC(N)=Nc1cc2ccccc2c2ccccc12 | 9.2 | 27.9* | -23.5 | -13.3 | 8.6 | . | BaF3 parental 2=3.1;JAK2V617F confrm=32.6*
C/C(N)=C(/C#N)C(=O)COC(=O)CSc1ccccc1 | 1.3 | 3.1 | 19.0 | -1.3 | 4.3 | -11.1
CCN(Cc1ccc(OC)c(F)c1)C(=O)CCl | -6.9 | 38.5* | -73.7 | -2.2 | -1.1 | 9.4 | BaF3 parental 2=13.3;JAK2V617F confrm=96.4*
SMILES | IEC-6 cytotox | Ba/F3 V617F tox | aSyn UTR inh | KLF5 inh | BaF3 tox | APP transl inh | others
C=CCN=c1scc(C)n1/N=C/c1ccc(O)c(O)c1 | 11.1 | 61.9* | -156.0 | -57.8 | 25.2 | -7.8 | BaF3 parental 2=36.9*;JAK2V617F confrm=86.0*
CCOc1ccc(NC(=S)NNC(=O)CC(C)O)cc1 (stereo not given) | 0.3 | 26.4* | 6.2 | -32.7 | 1.2 | 5.0 | BaF3 parental 2=-2.0;JAK2V617F confrm=-5.0
CC(OC(=O)C1=NNC(=O)CC1)C(=O)Nc1ncc(Cl)cc1Cl (stereo not given) | -3.3 | 1.3 | -18.6 | -12.4 | 80.6* | 14.4
O=C(CCl)N(C/C=C/c1ccccc1)c1ccc2c(c1)OCCO2 | 4.5 | 40.3* | -80.6 | -25.4 | 5.3 | -18.8 | BaF3 parental 2=19.5;JAK2V617F confrm=94.0*
CCOC(=O)C1=C(Cc2ccc(C)cc2)C(=O)c2ccccc2C1=O | 0.9 | 1.1 | -65.4 | -26.3 | 4.8 | -0.3
Cc1cc(C)n(NC(=S)NC2CCCC2)c(=O)c1C#N | 4.2 | -2.8 | 10.8 | -13.0 | 4.2 | .
COc1ccc(-c2noc(N3CCC(C(=O)Nc4cc(OC)c(OC)c(OC)c4)CC3)n2)cc1 | -0.2 | . | 6.2 | -3.0 | . | .
O=C(CN(Cc1ccccc1)S(=O)(=O)c1ccccc1)N/N=C/c1ccc([N+](=O)[O-])cc1 | -4.8 | 0.6 | 7.9 | -15.7 | 95.0* | 10.0
Cc1cc(C)nc(N(C#N)CCOc2ccccc2)n1 | -1.4 | 54.1* | 11.3 | -11.2 | 17.9 | 10.5 | BaF3 parental 2=9.5;JAK2V617F confrm=17.6
CCOc1ccc(NC(=O)CSC(N)=O)cc1 | -8.9 | 74.5* | -24.2 | -33.2 | 3.7 | 4.6 | BaF3 parental 2=-5.7;JAK2V617F confrm=11.9
COc1ccccc1N1CCN(C2CCCN(S(=O)(=O)c3ccccc3)C2)CC1 (stereo not given) | -0.9 | . | 1.6 | -24.0 | . | .
COc1ccc(C)cc1NC(=O)CSc1nnc2ccc(-c3cccnc3)nn12 | . | . | 2.0 | . | . | .
C/C(=N\NC(=O)c1c([N+](=O)[O-])c(C)nn1C)c1ccc(NC(=O)c2ccc(C)o2)cc1 | -2.6 | . | -104.2 | -53.2 | . | .
O=C(Nc1cccc([N+](=O)[O-])c1)c1cc2ccccc2cc1O | -3.0 | 24.0* | -22.0 | -60.2 | 6.5 | . | BaF3 parental 2=63.7*;JAK2V617F confrm=75.2*
COc1ccc(C(=O)N/N=C/C(Br)=C/c2ccccc2)cc1 | -1.8 | 0.6 | -57.9 | -44.0 | 6.8 | 24.0
Cc1ccc(/C=C2\SC(=S)N(CCCC(=O)Nc3ccccn3)C2=O)cc1 | -0.4 | -2.3 | 106.8* | 28.9 | 0.4 | 55.3*
O=C(N(c1ccccc1)c1ccccc1)N(c1ccccc1)c1ccccc1 | -2.4 | -1.1 | 6.6 | -13.5 | 0.6 | .
COc1ccccc1C(C[N+](=O)[O-])c1c(N)n(C)c(=O)n(C)c1=O (stereo not given) | 3.3 | 37.1* | -10.1 | -1.8 | 4.5 | . | BaF3 parental 2=-0.7;JAK2V617F confrm=96.1*
Cc1ccc(-c2nc(C)sc2CC(=O)OCC(=O)Nc2ccc(F)c(Cl)c2)cc1 | . | . | -0.4 | . | . | .
CCc1ccc(S(=O)(=O)Nc2cc(SCC(=O)O)c(O)c3ccccc23)cc1 | 5.1 | -2.5 | -13.4 | -3.9 | 5.7 | 5.8
COc1ccc(C(=O)OCC(=O)N2CCCC2=O)c(OC)c1 | -7.9 | -1.7 | -7.4 | -32.6 | -1.1 | -3.4
S=C(Nc1ccc(Cl)cc1)N(CCCN1CCOCC1)Cc1ccco1 | -4.9 | 36.9* | 9.8 | -12.8 | 31.8* | 13.7
Cc1ccc(Cl)cc1N1CCN(CC(=O)NC2CCCc3ccccc32)CC1 (stereo not given) | 3.6 | 58.5* | -2.9 | 1.2 | 3.6 | -8.4 | BaF3 parental 2=-1.1;JAK2V617F confrm=6.1
CC(=O)c1ccc2cccc3c2c1N=CN3C | -8.4 | 50.0* | 6.2 | 9.4 | 10.8 | 1.0 | BaF3 parental 2=-3.3;JAK2V617F confrm=7.6
